As a reminder, the viability is a read-out of living cells in per cent, often relative to untreated cells. One may read the inhibition as how much of the control response was suppressed.

The source of these data is PubChem BioAssay.

The nature of experiment [1]: circadian clock period modulators, cell-based, LOPAC library, luminescence reporter (AID 2774; call rule not given here;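 also: values are relative to mean of DMSO wells on each plate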). The note with it: circadian reporter cells, at 7 µM, actives lie on both sides.
Experiment [2] can be described thus: hESC survival regulators, cell-based (AID 493140; call rule not given here;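 also: cells exposed to compounds for four days before counting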). The note with it: human embryonic stem cell survival screen; stronger effect = higher value.
Experiment [3] in a line: liver-stage malaria parasite growth inhibition, primary screen, cell-based, HepG2, luciferase luminescence, HepG2 viability (AID 624349; in the data active = parasite load remaining mostly below about 12%, no sharp cut-off; inactive = mostly above about 10%;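 also: 100% = mean of DMSO negative control wells on the same plate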). Conditions: P. berghei liver stage in HepG2, luciferase luminescence, concentration not given here; parasite load remaining: stronger effect = lower value; viability: measured here: HepG2 viability without parasites.
Experiment [4] concerns Hepatitis C virus NS3 helicase. Kind of experiment: HCV NS3 helicase inhibitors, primary screen, biochemical, fluorescence polarization, LOPAC1280 library (AID 687035; in the data active = inhibition above about 37%). Conditions: Purified HCV NS3 helicase, Cy5-dT15 ssDNA binding fluorescence polarization; stronger effect = higher value; concentration not given here. Background: In fluorescence polarisation assays a small probe gives low polarisation when free and higher when bound to something large.

The nature of experiment [5]: Cy5 fluorescence quenching or enhancement artefacts, artefact control for HCV NS3 helicase inhibitor project, biochemical, LOPAC1280 (AID 687037; call rule not given here). The note with it: Cy5-DNA-NS3h complex fluorescence interference counterscreen.
The nature of experiment [6]: sensitizers of A549 cells to miR-34 induction, primary screen, imaging, A549 dox-inducible miR-34, nuclei and caspase counts (AID 1347080;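 active = compounds whose cell count with miR-34 switched on is under 0.7 times the count with it off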). The note with it: A549 miR-34 inducible, Hoechst nuclei count, 48 h.
The nature of experiment [7]: phospholipid biosynthesis inhibitors in animal cells, primary screen, cell-based, LOPAC library, screen 4 (AID 1347384; call rule not given here). Conditions: phospholipid biosynthesis inhibition screen, at 10 µM.
Experiment [8] is described as follows: survival rescue of mitochondrial mutant cells in low glucose, primary screen, MELAS cybrids, Rieske KO mouse fibroblasts, CellTiter-Glo (AID 1508586;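 active = mean z-score across replicates of 1.96 or higher in either the MELAS or the Rieske mutant cell line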;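 also: z relative to plate mean and SD of compound and empty wells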). A general note: ATP-based viability assays read luminescence as a measure of living cells.
A short description of experiment [9]: viability rescue of complex I mutant cybrids, primary screen, cell-based, galactose medium, ATP luminescence (AID 1645843;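 active = z-score of at least 1.8 in each of two replicates, scored against plate mean and spread of sample wells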;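 also: positive z means more ATP and so rescue of galactose-driven cybrid death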). Conditions: complex I mutant cybrid cells, 72 h, stronger effect = higher value.
Experiment [10] in a line: inhibitors of Cryptococcus chitosan production, flow cytometry, Cibacron Brilliant Red staining (AID 1347148; call rule not given here;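 also: compound exposure lasted three days at 37 degrees C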). The note with it: Cryptococcus neoformans chitosan, stronger effect = lower value; at 10 µM unless noted.
Experiment [11] in a line: modifiers of HSF1 nuclear foci, imaging, Selleck Cancer Library (AID 1347162; in the data active = plate-normalised HSF1 focus index below about 0.46). Conditions: human cells, at 10 µM; SSMD: measured here: HSF1 foci SSMD mean; cell count: measured here: cell number; plate-normalised HSF1 focus index: stronger effect = lower value.
The nature of experiment [12]: ovarian cancer cell viability with rucaparib, profiling panel, oncology-focused library, rucaparib conditional (AID 1508598). Conditions: patient-derived ovarian cancer cells, CellTiter-Glo viability, 144 h, stronger effect = lower value.
[13] abbreviates: stronger effect = lower value, cell number ratio, induced over uninduced.
Setting [14] is: measured here: relative caspase fold change +Dox/-Dox.
Setting [15] is: measured here: total cells with miR-34 induction, stronger effect = lower value.
Where [16] appears, read: measured here: total cells without miR-34 induction.
The mark [17] stands for this setting: MELAS cybrid survival, CellTiter-Glo 48 h, stronger effect = higher value.
Setting [18] is: Rieske KO mouse fibroblast survival, CellTiter-Glo 72 h.

Structures are written as SMILES. Values joined by “and” are separate entries in the source; they are usually repeats but may differ in a detail not shown here. Identical values can stand only once. Active and inactive are the calls of the source.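 The calls were made as follows, unless noted: active = normalized viability below 100% at a tested concentration; inactive = the rest.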

With `O=C(O)CNC(=O)C(CS)Cc1ccccc1` (configuration not stated), the period change in experiment [1] was -0.18 h (inactive). For the same compound, in experiment [2], the survival is 4.92 (inactive). Further, the parasite load remaining in experiment [3] is 144% (inactive) and 78.5% (inactive). In addition, in experiment [3], the viability was 103% and 75.5%. Besides, in experiment [4], the inhibition is 0% (inactive). For the same compound, the fluorescence ratio (interference) in [5] was 1 (inactive). Besides, the fold change is 0.968 (inactive) and 0.835 (inactive) and 1 (inactive) in experiment [6] (setting [13]); 1.08 and 1.52 and 1.29 in experiment [6] (setting [14]). The cell count in [6] (setting [15]) is 9910 and 8670 and 5950; in [6] (setting [16]), 10200 and 10400 and 5920. Moreover, the compound was called inactive in [7]. For the same compound, the z-score in experiment [8] (setting [17]) is -0.922 (inactive); in experiment [8] (setting [18]), 0.154; in experiment [9] it was 0.48 (inactive).
In the case of `CCCCCCCCCCCCC/C=C/[C@@H](O)[C@H](CO)NCCCCCCCC`, the survival in [2] is 61.3 (inactive). In addition, the fold change in [6] (setting [13]) is 0.925 (inactive) and 1 (inactive); in experiment [6] (setting [14]), 1.2 and 0.737. The cell count was 5120 and 5820 in experiment [6] (setting [15]); 5540 and 5810 in [6] (setting [16]). The fold fluorescence in experiment [10] is 10.3 (inactive).
`COc1ccc(C2=NC(c3ccc(Cl)cc3)C(c3ccc(Cl)cc3)N2C(=O)N2CCNC(=O)C2)c(OC(C)C)c1` (configuration not stated): the fold change was 0.914 (inactive) and 0.912 (inactive) and 0.921 (inactive) in [6] (setting [13]); 0.374 and 0.688 and 0.486 in [6] (setting [14]). Further, the cell count in experiment [6] (setting [15]) is 2920 and 2710 and 7580; in experiment [6] (setting [16]), 3200 and 2970 and 8230; in experiment [11], 7540. In addition, in experiment [11], the SSMD stood at 2.83. In experiment [11], the plate-normalised HSF1 focus index is 1.18 (inactive). Moreover, the z-score was 0.254 (inactive) and -0.293 (inactive) and -0.371 (inactive) in experiment [8] (setting [17]); 0.0375 and 0.393 and 0.654 in experiment [8] (setting [18]). Also, the viability is 120% (inactive) in experiment [12] (at 0.000305 µM, OCI-C5x cells, with rucaparib 10 µM, 100% = cells with rucaparib alone); 129% (inactive) in [12] (at 0.000305 µM, OCI-C5x cells, without rucaparib); 108% (inactive) in experiment [12] (at 0.000305 µM, OCI-P5x cells, with rucaparib 20 µM, 100% = cells with rucaparib alone); 104% (inactive) in experiment [12] (at 0.000305 µM, OCI-P5x cells, without rucaparib); 116% (inactive) in experiment [12] (at 0.00122 µM, OCI-C5x cells, with rucaparib 10 µM, 100% = cells with rucaparib alone); 136% (inactive) in [12] (at 0.00122 µM, OCI-C5x cells, without rucaparib). Besides, the viability was 104% (inactive) in [12] (at 0.00122 µM, OCI-P5x cells, with rucaparib 20 µM, 100% = cells with rucaparib alone); 93.6% (active) in experiment [12] (at 0.00122 µM, OCI-P5x cells, without rucaparib); 112% (inactive) in experiment [12] (at 0.00488 µM, OCI-C5x cells, with rucaparib 10 µM, 100% = cells with rucaparib alone); 124% (inactive) in [12] (at 0.00488 µM, OCI-C5x cells, without rucaparib); 96.2% (active) in experiment [12] (at 0.00488 µM, OCI-P5x cells, with rucaparib 20 µM, 100% = cells with rucaparib alone); 91.7% (active) in experiment [12] (at 0.00488 µM, OCI-P5x cells, without rucaparib). The viability in [12] (at 0.0195 µM, OCI-C5x cells, with rucaparib 10 µM, 100% = cells with rucaparib alone) was 110% (inactive); in [12] (at 0.0195 µM, OCI-C5x cells, without rucaparib), 128% (inactive); in experiment [12] (at 0.0195 µM, OCI-P5x cells, with rucaparib 20 µM, 100% = cells with rucaparib alone), 97% (active); in experiment [12] (at 0.0195 µM, OCI-P5x cells, without rucaparib) it was 93.4% (active); in experiment [12] (at 0.0781 µM, OCI-C5x cells, with rucaparib 10 µM, 100% = cells with rucaparib alone), 108% (inactive); in experiment [12] (at 0.0781 µM, OCI-C5x cells, without rucaparib), 124% (inactive). In addition, the viability is 102% (inactive) in experiment [12] (at 0.0781 µM, OCI-P5x cells, with rucaparib 20 µM, 100% = cells with rucaparib alone); 95.5% (active) in experiment [12] (at 0.0781 µM, OCI-P5x cells, without rucaparib); 113% (inactive) in experiment [12] (at 0.313 µM, OCI-C5x cells, with rucaparib 10 µM, 100% = cells with rucaparib alone); 115% (inactive) in experiment [12] (at 0.313 µM, OCI-C5x cells, without rucaparib); 97.6% (active) in [12] (at 0.313 µM, OCI-P5x cells, with rucaparib 20 µM, 100% = cells with rucaparib alone); 86.9% (active) in experiment [12] (at 0.313 µM, OCI-P5x cells, without rucaparib). The viability is 103% (inactive) in experiment [12] (at 1.25 µM, OCI-C5x cells, with rucaparib 10 µM, 100% = cells with rucaparib alone); 111% (inactive) in experiment [12] (at 1.25 µM, OCI-C5x cells, without rucaparib); 91.3% (active) in [12] (at 1.25 µM, OCI-P5x cells, with rucaparib 20 µM, 100% = cells with rucaparib alone); 89.1% (active) in [12] (at 1.25 µM, OCI-P5x cells, without rucaparib); 109% (inactive) in [12] (at 5 µM, OCI-C5x cells, with rucaparib 10 µM, 100% = cells with rucaparib alone); 104% (inactive) in experiment [12] (at 5 µM, OCI-C5x cells, without rucaparib). Further, the viability was 82.1% (active) in experiment [12] (at 5 µM, OCI-P5x cells, with rucaparib 20 µM, 100% = cells with rucaparib alone) and 90.4% (active) in experiment [12] (at 5 µM, OCI-P5x cells, without rucaparib).
Take `CCc1cncnc1N1CCN(Cc2nc3ccc(C(F)(F)F)cc3[nH]2)CC1`: the fold change in experiment [6] (setting [13]) was 0.998 (inactive) and 0.92 (inactive); in experiment [6] (setting [14]), 1.49 and 0.523. Moreover, the cell count is 6670 and 5920 in experiment [6] (setting [15]); 6690 and 6430 in experiment [6] (setting [16]); 7470 in experiment [11]. Moreover, in experiment [11], the SSMD came out at 2.94. In experiment [11], the plate-normalised HSF1 focus index is 1.18 (inactive). Besides, the compound was classed as inactive in experiment [7]. The figures for the z-score in experiment [8] (setting [17]), in [8] (setting [18]) and in [9] were 0.232 (inactive), 0.0669 and -1.37 (inactive), respectively.
